Laboratory results taken from PubChem BioAssay (NCI).
Values joined by “and” are separate entries in the source; they are usually repeats but may differ in a detail not shown here. Equal entries are not always repeated. This is part of a sample that, as a whole, favours compounds with a hit. Of some 83,000 tested, about 20% had one in any assay.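 Step 1: grow cells in 96-well plates. Step 2: add test compound at a single concentration. Step 3: incubate 48 h. Step 4: record percent growth.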

Assays:
Assay in all cases: NCI-60 one-dose screen, 48 h (100 = growth as untreated, 0 = no growth, -100 = all killed); active means growth percent below 10; inactive means the rest
T-47D breast = tested on: T-47D breast
BT-549 breast = tested on: BT-549 breast
MDA-MB-435 melanoma = tested on: MDA-MB-435 melanoma
SW-620 colon = details: 10 µM unless noted
MCF7 breast = tested on: MCF7 breast
HCT-116 colon = tested on: HCT-116 colon
HCC-2998 colon = details: 10 µM unless noted
KM12 colon = tested on: KM12 colon

Measured: growth

Nc1n[nH]c(=S)n1-c1ccc(Cl)cc1
inactive: T-47D breast; 10 µM unless noted 97.6% | BT-549 breast; 10 µM unless noted 92.5% | MDA-MB-435 melanoma; 10 µM unless noted 112% | SW-620 colon 97% | MCF7 breast; 10 µM unless noted 90.8% | HCT-116 colon; 10 µM unless noted 95.4% | HCC-2998 colon 108% | KM12 colon; 10 µM unless noted 103%

CC(CN=Cc1ccccc1O)N=Cc1ccccc1O (stereo not given)
inactive: T-47D breast; 10 µM unless noted 96.9% and 94.2% | BT-549 breast; 10 µM unless noted 67.1% and 118% | MDA-MB-435 melanoma; 10 µM unless noted 94% and 122% | SW-620 colon 110% and 96.8% | MCF7 breast; 10 µM unless noted 94.9% and 95.8% | HCT-116 colon; 10 µM unless noted 104% and 102%

CNC(=O)c1cc(Oc2ccc(CC(=O)Nc3cc(C(C)(C)C)nn3C)cc2)ccn1
inactive: T-47D breast; 1 µM 57.4% | T-47D breast; 10 µM 44.7% | T-47D breast; 30 µM 51.7% | BT-549 breast; 1 µM 72.6% | BT-549 breast; 10 µM 82.4% | BT-549 breast; 30 µM 81% | MDA-MB-435 melanoma; 1 µM 78.1% | MDA-MB-435 melanoma; 10 µM 61.8% | MDA-MB-435 melanoma; 30 µM 67.9% | MCF7 breast; 1 µM 61.4% | MCF7 breast; 10 µM 53.5% | MCF7 breast; 30 µM 44.4% | HCT-116 colon; 1 µM 65% | HCT-116 colon; 10 µM 33.9% | HCT-116 colon; 30 µM 47.4% | KM12 colon; 1 µM 88.4% | KM12 colon; 10 µM 58.5% | KM12 colon; 30 µM 64.6%

c1ccc2c(CC3=NCCN3)cccc2c1
inactive: T-47D breast; 10 µM unless noted 106% and 111% | BT-549 breast; 10 µM unless noted 101% and 96.9% | MDA-MB-435 melanoma; 10 µM unless noted 101% and 106% | SW-620 colon 107% and 110% | MCF7 breast; 10 µM unless noted 99.4% and 102% | HCT-116 colon; 10 µM unless noted 94.7% and 104% | HCC-2998 colon 97.5% and 103% | KM12 colon; 10 µM unless noted 109% and 111%
